About 79,000 compounds went through this panel and 15% of them were active in at least one assay; those are over-represented in the sample as a whole. Unmarked numbers belong to inactive results. The source made the active and inactive calls. Rule as the data show it: active = growth inhibition above about 70%; inactive = the rest.
Assay: NCI Yeast Anticancer Drug Screen. Data for the mlh1 strain (AID 171);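 also: 0% = growth of vehicle-treated control cultures of the same strain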
Settings: S. cerevisiae mlh1 strain growth inhibition, active compounds read high
Method: Growth inhibition of yeast strains with defined genetic alterations is measured as a screen for potential anti-cancer activity. Selected strains with alterations in DNA damage repair or cell cycle control were exposed to compounds and growth inhibition was measured relative to vehicle treated controls. The strain used in this assay is mlh1

Row | Compound | growth inhibition (at 1.2 µM) [%] | growth inhibition (at 3.7 µM) [%] | growth inhibition (at 11.0 µM) [%] | growth inhibition (at 33.0 µM) | growth inhibition (at 100.0 µM)
1 | c1ccc2c(OCC3CO3)cccc2c1 (stereo not given) | 0 | 1 | 5 | 10% | 40%
2 | CC[N+](CC)(CC)c1ccccc1 | -26 | -46 | -43 | -43% | -42%
3 | CCOC1Oc2ccccc2-c2nc(N)ncc21 (stereo not given) | 11 | 16 | 1 | 4% | -1%
4 | O=Cc1ccc2c(c1)C(=O)c1ccccc1C2=O | 2 | 1 | 10 | 44% | 82% (active)
5 | Cc1nc2ccc(N=NN(C)C)cc2[nH]1 | 2 | 3 | 15 | 99% (active) | 99% (active)
6 | O=C(NNc1ccccc1)C(O)C(O)C(O)C(O)C(O)CO (stereo not given) | 4 | 2 | 22 | 44% | 91% (active)
7 | CC[N+]1(C)CCC(O)(c2ccc(OC)cc2)C(C(=O)c2ccc(OC)cc2)C1 (stereo not given) | -78 | -64 | -16 | -55% | -62%
8 | CC(=O)OCC(C)Cc1cc2c(cc1Br)OCO2 (stereo not given) | -21 | -8 | -10 | -11% | 62%

From PubChem BioAssay (NCI)
